# Screening results (PubChem)
# Only some compounds are listed: those with a hit (about 2.7% of all), similar ones and a draw of the others.
# PGC1a acetyl inh = PGC1a acetylation modulation, inhibitor mode | U2OS PGC1a acetylation, AlphaScreen anti-acetyl-lysine; with virally co-expressed GCN5 acetyltransferase | inhibition, % at 15.6 µM | 0.17% of 350,000 active | AID 651687;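 active = every replicate shows inhibition of at least 40%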;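 note: 0% = neutral control wells and 100% = positive control wells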
# INS-1E GSIS act = primary screen for activators of insulin secretion dependent on glucose, INS-1E cells, GLuc reporter luminescence. INS-1E GLuc reporter insulin secretion, 2-3 h. activation, % at 16.6 µM. 0.61% of 370,000 active. AID 743287;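 active = lowest replicate activation of at least 40%, so every replicate reaches that level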;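 note: 0% = median of neutral control wells and 100% = median of IBMX positive control wells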
# EWS-Fli block = blocks EWS/Fli oncoprotein-driven transcription; 0.67% of 350,000 active; inhibition, % at 12.6 µM; A673 NR0B1-luciferase reporter, viability-normalised;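 active = mean inhibition of at least 50% after viability correction, with every replicate also passing that limit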;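 note: firefly luciferase signal divided by Alamar Blue viability fluorescence both relative to DMSO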
# PAX8 inh HTS = inhibitors of PAX8 transcriptional activity in RMG-I cells; 1.2% of 360,000 active; RMG-I TPO-luciferase reporter, SteadyGlo, 24 h; inhibition, % at 12.6 µM;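 active = mean replicate inhibition at least 60% with every replicate also reaching 60%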;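 note: luciferase light reporting Pax8 driven TPO promoter activity; plate controls were median of neutral control wells for no effect and mitoxantrone controls for full effect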
# Env fusion inh = inhibitors of HIV Env-mediated cell fusion. HeLa-JRFL Env/CEM21 cell fusion, luciferase. inhibition, % at 12.3 µM. AID 651610. 1.1% of 360,000 active;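 active = mean replicate inhibition score of at least 50 and every replicate individually at or above 50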;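 note: 0% = plate neutral controls and 100% = maraviroc near 300 nM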
# F508del corr = CFTR F508del correction in bronchial cells; activity (quench increase), % at 7.58 µM; CFBE cells, YFP halide quenching; stimulated with forskolin plus potentiator P3; % fluorescence drop versus neutral controls; 0.36% of 350,000 active; AID 720511;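 active = mean added fluorescence quench of at least 8% versus neutral control, with both replicates also reaching 8%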;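 note: cells transiently co-express mutant CFTR-F508del with the halide-sensitive YFP; corrector assay measuring rescue of mutant channel to the surface after 24 h compound exposure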
# Active calls of the source: *; ? = inconclusive; · = no result given; [ ] = remark or other dose.
SMILES,PGC1a acetyl inh,INS-1E GSIS act,EWS-Fli block,PAX8 inh HTS,Env fusion inh,F508del corr
COc1ccc2c3c(n(C)c2c1)[C@@H](CO)N(C(=O)C1CCCC1)CC31CCN(C(=O)c2ccncc2)CC1,·,-6.0,-5.0,-14.5,·,-2.1
O=S(=O)(c1ccc(NCCOCCO)nc1)N1CCCCC1,·,10.4,-0.1,-2.5,-0.4,-3.9
COc1cc(NC(=O)NCc2ccco2)ccc1-c1ccc(NC(=O)NCc2ccco2)cc1OC,47.8*,8.6,-7.6,67.3*,-50.0,-5.4
O=C(/C=C/c1ccccc1)c1ccc2c(c1)OCCCCO2,-8.3,·,·,-145.0,-165.2,·
C[C@@H]1CCCCO[C@@H](CN(C)Cc2ccccc2)[C@H](C)CN([C@H](C)CO)C(=O)c2cc(NC(=O)Nc3ccc(C(F)(F)F)cc3)ccc2O1,-2.8,17.4,15.8,112.1*,11.7[16.7 µM],0.3
C=CCn1c(SCC(=C)C)nc2c1c(=O)[nH]c(=O)n2C,1.7,31.0,3.8,-1.9,-56.6,-4.7
Cc1nn2c(nc(N3CCOCC3)c3ccccc32)c1C=C(C#N)C#N,14.1,41.1*,9.6,23.9,·,0.3
COc1ccc(S(=O)(=O)N2CCC3(CC2)CN(Cc2ccncc2)[C@H](CO)c2[nH]c4cc(OC)ccc4c23)cc1,6.8,30.9,-12.4,·,·,0.8
COc1ccc(Cl)cc1NC(=S)NCCc1ccc(S(N)(=O)=O)cc1,3.8,10.7,6.4,6.7,6.5,1.5
Cc1ccc(S(=O)(=O)N(C)C[C@H]2Oc3ccc(NC(=O)Nc4ccc5c(c4)OCO5)cc3C(=O)N([C@@H](C)CO)C[C@H]2C)cc1,7.1,-19.4,-4.5,-1.9,0.0[16.7 µM],-1.6
C[C@@H]1CCCCO[C@@H](CN(C)CC2CCCCC2)[C@@H](C)CN([C@@H](C)CO)C(=O)c2cc(NC(=O)Nc3cccc4ccccc34)ccc2O1,-19.0,-15.2,77.0*,-4.0,3.0[16.7 µM],-2.5
CCOC(=O)Cn1c(S(=O)(=O)Cc2ccc(F)cc2)nc(-c2ccccc2)c1-c1ccccc1,-11.4,·,·,·,-4.2,·
COc1ccc(C(=O)CSc2nnc(CNc3ccc(C)cc3C)o2)cc1,-2.6,58.5*,·,27.2,?,·
O=C(CCN1C(=O)/C(=C\c2ccccc2F)SC1=S)N1CCOCC1,-3.5,41.8*,6.3,18.4,30.4,-5.8
C[C@@H]1CN([C@H](C)CO)C(=O)c2cccc(NS(=O)(=O)c3ccc(F)cc3)c2O[C@H]1CN(C)Cc1ccc(C(F)(F)F)cc1,-10.1,-11.0,10.7,3.8,38.6[16.7 µM],1.2
O=C(O)c1cccc(COc2ccccc2Cl)c1,-3.7,12.0,86.1*,·,·,2.5
COc1ccc2c(c1)OC[C@H]1[C@H]2N2C(=O)CN(Cc3ccc(Cl)cc3)C(=O)[C@@]2(C)[C@H]1c1ccccc1,-8.8,-2.6,9.3,19.4,72.5*,0.3
Cc1ccc(S(=O)(=O)Nc2ccc3c(c2)C(=O)N([C@H](C)CO)C[C@@H](C)[C@@H](CN(C)CC2CCCCC2)OCCCC[C@H](C)O3)cc1,-14.2,-18.3,12.3,26.7,14.8[16.7 µM],1.5
CCCNC(=O)C[C@@H]1C[C@H]2c3cc(NC(=O)c4cccnc4)ccc3O[C@H]2[C@H](CO)O1,-2.7,-3.6,-2.6,1.6,71.1*[16.7 µM],1.3
Cc1cc2c(=O)n(Cc3ccco3)c(SCC(=O)c3ccc(Cl)s3)nc2s1,6.7,-23.3,·,·,75.8*,·
CC(=O)Nc1c(C(=O)C2CC2)oc2ccccc12,15.8,49.7*,3.6,·,·,1.6
CC1CN(S(=O)(=O)c2cc(C(=O)NCCC3=CCCCC3)ccc2Cl)CC(C)O1 (configuration not stated),·,27.5,-3.8,-28.5,68.2*,-0.8
Cn1c(=O)[nH]c(=O)c2c1nc([N+](=O)[O-])n2Cc1ccccc1,·,-12.4,31.2,101.1*,-247.0,-8.3
Cc1cc(NO)c(C(C)C)cc1N=O,·,·,5.4,57.1,66.5*,·
CCCCCCCCCCOC(=O)Cn1c(COc2ccccc2)[n+](C)c2ccccc21,·,127.4*,29.2,70.9*,44.2,-0.1
SMILES,PGC1a acetyl inh,INS-1E GSIS act,EWS-Fli block,PAX8 inh HTS,Env fusion inh,F508del corr
COc1ccc(S(=O)(=O)Nc2ccc3c(c2)C(=O)N([C@@H](C)CO)C[C@H](C)[C@H](CN(C)C(=O)NC(C)C)OCCCC[C@H](C)O3)cc1,-2.8,-17.5,-6.3,7.1,92.7*[16.7 µM],-1.8
COc1cc(/C=N/Nc2nnc3c(n2)[nH]c2ccccc23)ccc1O,0.1,·,27.4,80.2*,·,-0.1
Cc1ccc(N=C2C(=O)Nc3ccccc32)cc1,·,-3.2,32.5,7.2,-0.9,3.2
Cc1ccc(C)c(OCc2nc(-c3cccnc3)no2)c1,-8.5,·,·,·,·,·
OC(CNCCc1ccc(C(F)(F)F)cc1)COc1ccc2ccccc2c1 (configuration not stated),-0.2,64.3,31.9,12.0,27.1,0.1
CN(C)C(=O)c1cccc(-c2ccc([C@H]3[C@H](CO)N4CCCCN(CCC(F)(F)F)C[C@@H]34)cc2)c1,-4.0,19.9,-1.3,-2.7,·,4.7
CCN1CCN(c2sc(S(=O)(=O)CC)nc2S(=O)(=O)c2ccc(C)cc2)CC1,·,·,20.8,17.3,7.8,0.3
CCS(=O)(=O)N1CC2(C1)[C@@H](c1ccccc1)[C@@H](CO)N2C(=O)C1CC1,-2.6,15.3,-3.4,-4.3,·,-0.3
C[C@@H]1CN([C@H](C)CO)C(=O)c2cc(NS(=O)(=O)c3ccc(Cl)cc3)ccc2O[C@@H](C)CCCCO[C@H]1CN(C)C(=O)Nc1ccc(F)cc1,1.4,-11.3,1.9,66.6*,-217.1[16.7 µM],-2.9
C[C@@H](NC(=O)C[C@@H]1CC[C@@H]2[C@H](COC[C@H](O)CN2Cc2cc(F)ccc2F)O1)c1ccccc1,3.7,-6.1,4.6,67.7*,14.5[16.7 µM],-0.7
Cc1ccc(OCC(O)CNC(C)c2ccccc2)cc1C (configuration not stated),-7.5,·,0.9,16.0,59.6*,-1.2
O=C(C[C@H]1CC[C@@H]2[C@H](COC[C@@H](O)CN2C(=O)Nc2ccc(Cl)c(Cl)c2)O1)NCc1ccc(Cl)c(Cl)c1,5.7,-5.6,5.0,58.4,·,4.0
COc1ccc(NC(=O)Nc2ccc3c(c2)C(=O)N([C@@H](C)CO)C[C@@H](C)[C@H](CN(C)S(=O)(=O)c2ccc(OC)cc2)O3)cc1,-6.1,-7.5,7.6,5.5,11.9[16.7 µM],-0.9
C[C@H]1CN([C@@H](C)CO)C(=O)c2cc(NC(=O)Nc3ccc4c(c3)OCO4)ccc2O[C@H]1CN(C)S(=O)(=O)c1ccc(Cl)cc1,-9.7,-18.1,-0.3,·,64.9*[16.7 µM],4.2
CCC(c1nnnn1-c1ccc2c(c1)OCCO2)N1CCN(C(=O)c2ccco2)CC1 (configuration not stated),·,-5.5,-6.1,-12.4,15.0,0.3
COC(=O)C1CC23C=CCN4CCC5(c6ccccc6NC15C2C)C43 (configuration not stated),-1.3,-5.4,33.4,47.1,-243.1,10.4*
COc1ccc2c(c1)c(CC(=O)OCC(=O)O)c(C)n2C(=O)c1ccc(Cl)cc1,-3.6,·,5.1,-8.8,24.5,8.5*
